# Source: PubChem (Center for Chemical Genomics, University of Michigan)
# The full list was thinned out, with hits kept by preference.
# Dicer inh: inhibitors of human Dicer processing of pre-microRNA; cat-ELCCA pre-miR-21 Dicer processing, chemiluminescence; hits give high values; z-score at 25 µM; 47,000 tested, 6% active; in the data active = z-score above about 3, passing the limit was not always enough;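 note: plate controls were vehicle for no effect and no enzyme for full effect; higher signal means more uncleaved substrate so more Dicer inhibition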
# * hit, by the source's call; ! = not active in a repeat.
SMILES,Dicer inh
COc1cccc(C2Nc3ccccc3NC3=C2C(=O)CC(c2ccc(OC)c(OC)c2)C3)c1 (centres undefined),-0.54
CC1=C(C(=O)Nc2ccc(F)cc2F)C(c2ccc3c(c2)OCO3)C2=C(CC(C)(C)CC2=O)N1 (centres undefined),3.1*
CCCCCCCC1CCC/C1=N\OC(=O)c1cccs1 (centres undefined),-0.41
CC(C)Cn1c(NC2CCCCC2)nc2c1c(=O)[nH]c(=O)n2C,0.18
Cc1n[nH]c(=O)nc1NCCCN(C)C,-1.4
CCOC(=O)Cc1csc(NC(=O)C(Cl)(Cl)Cl)n1,0.55
Cc1ccc(-n2cc(-c3ccccc3)c3c(=O)[nH]cnc32)cc1Cl,-0.2
FC(F)(F)c1cc(-c2cccc(Br)c2)nc2ncnn12,3.9*
CCCC(=O)N(c1ccc2oc(=O)sc2c1)S(=O)(=O)c1cccs1,-1.1
Cc1ccc(Nc2nc(-c3c(C)nc4ccccn34)cs2)cc1,3
O=C(Cc1ccc(Cl)cc1)c1ccc(O)cc1,0.6
COc1cccc(/C=N/NC(=S)NCCc2ccccc2)c1OC,-1.4
COc1ccccc1N1C(=O)C2C3c4ccccc4C(c4ccccc43)C2C1=O (centres undefined),-0.08
CCCOc1ccccc1C1C(C(=O)OC(C)C)=C(C)Nc2nnnn21 (centres undefined),-0.05
Fc1ccccc1Nc1nc(-c2ccccn2)cs1,1.7
Cc1ccc(C2CC(C(F)(F)F)n3nc(C(=O)N(C)Cc4c(C)nn(C)c4C)cc3N2)cc1 (centres undefined),0.02
Cc1ccc(-c2noc(COc3ccc(Cl)cc3C)n2)cc1,5.7*
CCOc1cnn(-c2ccccc2)c(=O)c1Cl,0.31
Cc1nc(C#Cc2cccnc2)cs1,-0.79
NC1=NC(c2ccncc2)n2c(nc3ccccc32)N1 (centres undefined),0.89
COc1ccc(-n2c(CCC(=O)O)ccc2-c2cccs2)cc1,1.3
Cc1ccc(S(=O)(=O)Oc2ccc(-c3ccc(OS(=O)(=O)c4ccc(C)cc4)cc3)cc2)cc1,-0.18
C=CCn1c(-c2ccc(N)cc2)nc2ccccc21,1.5
CC(=O)COc1nc2c(c(-c3ccc(Cl)cc3)c1C#N)CCc1ccccc1-2,3.2*
COC(=O)C(=C(C)C)c1ccc(N(C)C)cc1,1
SMILES,Dicer inh
Cc1cc(C)nc(NNC(=O)CC(=O)NNc2nc(C)cc(C)n2)n1,3.1
CSc1ccc(C2Nc3c(C)cccc3-c3cc(C)nn32)cc1 (centres undefined),3.9*
CCc1ccc(C2CC(c3cccc(C)c3)n3nc(N)nc3N2)cc1 (centres undefined),-0.17
O=C(Oc1c(-c2ccccc2)c(=O)n2c3c(cccc13)CC2)c1cccs1,4*
CCSc1ccc(/C(N)=N/OC(=O)c2cccc(C(F)(F)F)c2)cn1,-1.1
CCSCCOC(=O)C1=C(C)NC2=C(C(=O)CCC2)C1c1ccc(OC(C)=O)c(OC)c1 (centres undefined),1
COc1ccc(-c2nc3ccc(Cl)cc3c(=O)o2)cc1,-1.9
Cc1csc(NC2OC(=O)c3ccccc32)n1 (centres undefined),1.8
COc1cc2c(cc1OC)C(=O)N(Cc1ccc(F)cc1)CC2,-0.61
CC1CCc2c(sc3nnn(CC(N)=O)c(=O)c23)C1 (centres undefined),6.4*
O=C(c1cccnc1)N(c1ccc2oc(=O)sc2c1)S(=O)(=O)c1cccc2cccnc12,4.1*
Cc1ccc(=O)n(Cc2ccc(Cl)cc2)n1,-0.85
CSCCC1Oc2ccc(Cl)cc2C2CC(c3ccccc3O)=NN12 (centres undefined),-1.1
CC1(C)Cc2c(sc3ncn4nc(Cc5ccccc5)nc4c23)C(C)(C)N1,0.73
COC(=O)c1c(C)nc(C)c2c(=O)oc3ccccc3c12,0.08
Cn1c(=O)c(-c2ccccc2N)nc2ccccc21,1.2
CCC(C)OC(=O)C(C)Oc1ccc2c(=O)c(-c3ccc(Cl)cc3)coc2c1 (centres undefined),-0.61
COc1ccccc1C1OC(=O)C[C@H]1C(=O)NN (some centres undefined),-2
N#C/C(=N\OC(=O)c1ccc(Cl)cc1)S(=O)(=O)c1ccc(Cl)cc1,-3.8
Cc1c(S(=O)(=O)c2ccc(Cl)cc2)csc1C(=O)Nc1ccc(N2CCOCC2)c(Cl)c1,-1.9
COc1ccc(C2=NN(C(=O)CCCC(=O)O)C(c3ccc(Cl)cc3)C2)cc1 (centres undefined),-0.26
O=C(CSc1nc2ccccc2nc1N1CCOCC1)NC1CC1,2.5
Nc1ccc(-c2nc3cc(N)ccc3n2-c2ccccc2)cc1,3.4*
Cn1c(=O)n(CC(=O)O)c2ccccc21,3.6*
CCOC(=O)c1c(C)n(-c2ccccc2)c2ccc(OC(=O)c3cccs3)cc12,1.4
SMILES,Dicer inh
CCn1c[n+](CC(O)COc2ccccc2)c2ccccc21 (centres undefined),-1.8
OC1CCCCC1NC1CCN(c2ncnc3scc(-c4ccccc4)c23)CC1 (centres undefined),-1.4
Cc1ccnc(Nc2nc(-c3c(C)nc4cc(C)ccn34)cs2)c1,5.6*
COc1ccc(-c2cc(C(=O)Nc3ccc(F)cc3)c(C(F)(F)F)o2)cc1,-0.27
O=C(NNc1cc(Cl)cc(Cl)c1)NS(=O)(=O)c1ccc(Cl)cc1,0.03
Cn1c(=O)c2c(O)c(C=Nc3ccc(Cl)cc3)c(=O)n(-c3ccccc3)c2n(C)c1=O,0.74
CCCCN1C(=O)C(O)(CC(=O)c2ccc(C)s2)c2cc(Br)ccc21 (centres undefined),2.3
O=C(O)CCCCCCCC(=O)O,0.04
Cc1cc(OCCCCCn2ccnc2)cc(C)c1Cl,0.93
Cc1sc2nc(-c3ccccc3)oc(=O)c2c1C,1.5
FC(F)(F)c1cc(-c2ccc(Br)cc2)nc2ncnn12,-0.18
COC(=O)C1=C(C)Nc2nnnn2C1c1ccccc1Cl (centres undefined),2.4
O=C1CC(c2ccccc2)CC2=C1C(c1ccc3c(c1)OCO3)Nc1ccccc1N2 (centres undefined),1.5
c1ccc(-c2cc(-c3cn4cccnc4n3)on2)cc1,-0.52
CCN(CC)CCn1c(NCc2ccccc2Cl)nc2ccccc21,2.8
O=c1[nH]c2ccc(S(=O)(=O)NC3CCCCC3)cc2[nH]1,4.7*
CN1C(=O)c2cccc3c(S(=O)(=O)Nc4ccc(C(=O)O)cc4)ccc1c23,0.11
Cn1nc(-c2ccccc2)cc1NC(=O)Nc1ccc(C(C)(C)C)cc1,1
COc1ccc(S(=O)(=O)NCCNC(=O)N2CCOCC2)cc1,-0.42
COc1ccc(C2CC(=O)C3=C(C2)Nc2ccccc2NC3c2ccccc2OC(C)C)cc1OC (centres undefined),0
CC1(C)CC(=O)C2=C(C1)N1C(=C(C#N)C2c2ccc3c(c2)OCO3)N=C(N)c2ccccc21 (centres undefined),0.12
O=C(COc1ccccc1Br)c1ccc(O)cc1O,3.2*
O=S(=O)(c1ccc(NC(=S)N2CCCC2)cc1)N1CCCCC1,0.05
CCOc1cc(-c2cc(OCC)c3c(C)oc(C)c3c(=O)c2)ccc1O,3.5*
N#Cc1c(OCC(F)(F)F)ccc(Br)c1OCC(F)(F)F,1.2
NC(=O)C1CCN(C(=O)/C=C/C(=O)O)CC1,0.65
O=C(O)/C=C\C(=O)NCc1csc2ccccc12,5.3*
CCOC(=O)C(NCCc1ccccc1)(NC(C)=O)C(F)(F)F (centres undefined),0.6
